Experiment [1] has as its target T1, Hexokinase-4 (Homo sapiens) + Glucokinase regulatory protein (Homo sapiens) (UniProt P35557+Q14397). In words: qHTS assay for inhibitors of recombinant human GCK-GKRP interaction: ADP-Glo assay (AID 743206).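 Further: plate controls were DMSO plus enzyme for no effect and no enzyme for full effect.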 The gist of the method:
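GST-GCK and FLAG-GKRP (15 nM each in the dispensed mix, with 2 uM S6P) react with 0.4 mM ATP and 5 mM glucose (final) in Hepes pH 7.6 for 60 min at room temperature. ADP is measured by ADP-Glo luminescence.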
(Quantitative high-throughput screening tests each substance at several concentrations.)

The target of experiment [2] is T1, Hexokinase-4 (Homo sapiens) + Glucokinase regulatory protein (Homo sapiens). In words: qHTS assay for inhibitors of recombinant human GCK-GKRP interaction: HTRF assay (AID 743207).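 Further: 0% = DMSO with GCK present and -100% = DMSO wells lacking GCK.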 The gist of the method:
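HTRF read-out (ex 320 nm; 615/665 nm emission) after 60 min RT equilibration of 5 nM GST-GCK, 5 nM FLAG-GKRP, 2 uM S6P, compound and anti-FLAG/anti-GST detection antibodies; signal normalized between DMSO wells with and without GCK.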

Experiment [3] is described as follows: qHTS Assay for Identifying Gametocytocidal Compounds (AID 743244).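 Further: on the % scale 0 is the no-effect control and ±100 the full control effect; actives lower the fluorescent signal which means gametocytes are killed.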 To be noted: P. falciparum 3D7 stage III-V gametocytes, alamarBlue, 72 h; max response: stronger effect = lower value. The method, boiled down:
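Late gametocytes (III–V), P. falciparum 3D7; 72 h drug, then 24 h alamarBlue; resazurin reduction read by fluorescence.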

Experiment [4] can be described thus: qHTS profiling of the MIPE4 collection as inhibitors of Plasmodium falciparum (3D7) proliferation (AID 743344; call rule not given here;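 further: scaled between DMSO vehicle wells and 0.29 µM artemisinin as full inhibition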). To be noted: P. falciparum 3D7 in erythrocytes, SYBR Green DNA fluorescence, 72 h; at 28.5 µM (top of the series) unless noted. The method, boiled down:
(§1)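 Erythrocytes infected with P. falciparum (0.3% parasitemia, 2.5% hematocrit) incubated with compounds 72 h at 37 C, 5% CO2. Lysis with saponin/Triton buffer containing SYBR Green I, overnight at room temperature in the dark; DNA fluorescence (485/535 nm) normalised to 0.29 uM artemisinin and DMSO.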

Experiment [5] is described as follows: qHTS profiling of the MIPE4 collection as inhibitors of Plasmodium falciparum (DD2) proliferation (AID 743345; call rule not given here). To be noted: P. falciparum Dd2 in erythrocytes, SYBR Green DNA, 72 h; at 28.5 µM (top of the series) unless noted. The method, boiled down:
as §1

Experiment [6] is described as follows: qHTS profiling of the MIPE4 collection as inhibitors of Plasmodium falciparum (DD2) proliferation (Rep 2) (AID 743346; call rule not given here). To be noted: P. falciparum Dd2 in erythrocytes, SYBR Green DNA, 72 h; at 28.5 µM (top of the series) unless noted. The method, boiled down: as §1
Experiment [7] is described as follows: qHTS profiling of the MIPE4 collection as inhibitors of Plasmodium falciparum (HB3) proliferation (AID 743347; call rule not given here;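 further: plate controls were DMSO vehicle wells for no effect and artemisinin wells for full effect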). To be noted: P. falciparum HB3 in erythrocytes, SYBR Green DNA, 72 h; at 28.5 µM (top of the series) unless noted. The gist of the method:
as §1

The nature of experiment [8]: High-throughput drug toxicity screening in the BPDCN cell line Cal-1 (AID 1224825; call rule not given here). Conditions: Cal-1 BPDCN cell viability, qHTS; at 45.8 µM (top of the series) unless noted. The gist of the method:
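Cal-1 cells, 500 per well in phenol-red-free RPMI with 10% FBS, exposed to compounds for 48 hours at 37C, 5% CO2. Viability read by CellTiter-Glo luminescence; percent activity normalized to DMSO (100%) and 9.2 uM bortezomib final (0%).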

A short description of experiment [9]: qHTS assay for measurement of the activity of small molecule inhibitors on Zika virus induced Caspase-3 activity in human iPSC derived neural progenitor cells (hNPCs) (AID 1224857). Further: % of control where 0% means no effect; nearly all actives have a fitted effect of over 65% in size. The gist of the method:
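Caspase-3/7 induction by a 6-hour ZIKV infection was quantified with a luminescent Caspase-Glo 3/7 reagent incubated 30 minutes at room temperature. Compounds were preincubated with hNPCs for 1 hour; inhibition was calculated against uninfected and infected control wells.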

The nature of experiment [10]: qHTS assay for measurement of the activity of small molecule inhibitors on Zika virus induced Caspase-3 activity in human astrocytoma cells (AID 1224859).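 Further: plate controls were ZIKV-infected untreated cells for no effect and uninfected cells for full effect.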 The method, boiled down:
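In SNB-19 cells plated at 250 cells/well and grown 16-20 h, compounds were applied 1 h before ZIKV (2 FFU/cell). Six hours later caspase-3/7 luminescence was recorded.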

A short description of experiment [11]: qHTS Screen of the MIPE 4.0 Collection Against Ewings Sarcoma (RDES) (AID 1259252). Further: nearly all actives have a fitted effect of over 35% in size. Further: potency means the concentration at half of the fitted maximal effect. The method, boiled down:
(§2)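 Dose series incubated 48 h with cells in RPMI plus 5% FBS, glutamine and penicillin/streptomycin; cell viability then quantified via CellTiter-Glo.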

Experiment [12] is described as follows: qHTS Screen of the MIPE 4.0 Collection Against Ewings Sarcoma (TC71) (AID 1259253). Further: nearly all actives have a fitted effect of over 40% in size. Further: potency means the concentration at half of the fitted maximal effect. The method, boiled down:
as §2

Experiment [13] in a line: qHTS Screen of the MIPE 4.0 Collection Against Ewings Sarcoma (EW8) (AID 1259255). Further: nearly all actives have a fitted effect of over 35% in size. Further: potency means the concentration at half of the fitted maximal effect.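 On viability: 100% = DMSO-treated cells and 0% = medium-only wells without cells.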 The method, boiled down:
as §2

Experiment [14] in a line: qHTS Screen of the MIPE 4.0 Collection Against Ewings Sarcoma (TC32) (AID 1259256). Further: nearly all actives have a fitted effect of over 45% in size. Further: potency means the concentration at half of the fitted maximal effect. The method, boiled down: as §2
Experiment [15] is described as follows: qHTS profiling for inhibitors of Plasmodium falciparum (3D7) proliferation (AID 743322).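 Further: infected erythrocytes exposed to compound for 72 h before lysis; 100% = DMSO vehicle wells and 0% = 0.29 µM artemisinin.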 Conditions: P. falciparum 3D7 proliferation, at 28.7 µM (top of the series). The gist of the method: as §1
Experiment [16] can be described thus: qHTS profiling for inhibitors of Plasmodium falciparum (DD2) proliferation (AID 743323; call rule not given here). Conditions: at 28.7 µM (top of the series), lower = more inhibition. The method, boiled down: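 Parasite DNA quantified by SYBR Green fluorescence (ex 485, em 535 nm) after saponin/Triton lysis and overnight dark incubation. Cultures: 0.3% parasitemia, 2.5% hematocrit, 72 h, 37 C; data scaled between DMSO and 0.29 uM artemisinin.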

A short description of experiment [17]: qHTS assay for cell viability of the p53RE-bla HCT-116 cell line (AID 743292). Further: on the % scale 0 is the no-effect control and ±100 the full control effect; nearly all actives have a fitted effect of over 55% in size. The method, boiled down:
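Luminescent ATP quantitation (CellTiter-Glo) served as the viability read-out; reagent was added after 16 h compound exposure at 37 C and read after 30 min at room temperature. Cells: p53RE-bla HCT-116, 4,000 per well.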

“And” between values parts separate entries of the source, which are not always exact repeats. Equal entries are not always repeated. Results filed as inconclusive are left out. The source made the active and inactive calls. Unless noted, the call rests on the fitted dose curve; in most records, active means well fitted curve in the direction sought with a large enough effect; inconclusive means small, poorly fitted or top-dose-only effect, or another doubt; inactive means no such curve, though single readings can be large; an effect the other way counts as inactive or inconclusive.

T1 sequence (P35557 whole entry, looked up): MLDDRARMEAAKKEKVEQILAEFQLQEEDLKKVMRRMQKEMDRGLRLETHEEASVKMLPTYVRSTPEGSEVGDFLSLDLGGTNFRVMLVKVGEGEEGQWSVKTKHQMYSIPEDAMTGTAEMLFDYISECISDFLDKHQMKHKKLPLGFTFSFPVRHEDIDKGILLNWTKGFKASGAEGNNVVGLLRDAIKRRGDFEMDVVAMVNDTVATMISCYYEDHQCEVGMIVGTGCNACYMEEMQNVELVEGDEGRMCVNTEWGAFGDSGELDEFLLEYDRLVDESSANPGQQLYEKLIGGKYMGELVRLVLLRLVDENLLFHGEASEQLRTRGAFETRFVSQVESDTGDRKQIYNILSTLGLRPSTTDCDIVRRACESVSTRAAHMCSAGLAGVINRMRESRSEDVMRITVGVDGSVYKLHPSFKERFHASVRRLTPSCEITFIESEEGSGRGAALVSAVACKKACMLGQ
T1 sequence (Q14397 whole entry, looked up): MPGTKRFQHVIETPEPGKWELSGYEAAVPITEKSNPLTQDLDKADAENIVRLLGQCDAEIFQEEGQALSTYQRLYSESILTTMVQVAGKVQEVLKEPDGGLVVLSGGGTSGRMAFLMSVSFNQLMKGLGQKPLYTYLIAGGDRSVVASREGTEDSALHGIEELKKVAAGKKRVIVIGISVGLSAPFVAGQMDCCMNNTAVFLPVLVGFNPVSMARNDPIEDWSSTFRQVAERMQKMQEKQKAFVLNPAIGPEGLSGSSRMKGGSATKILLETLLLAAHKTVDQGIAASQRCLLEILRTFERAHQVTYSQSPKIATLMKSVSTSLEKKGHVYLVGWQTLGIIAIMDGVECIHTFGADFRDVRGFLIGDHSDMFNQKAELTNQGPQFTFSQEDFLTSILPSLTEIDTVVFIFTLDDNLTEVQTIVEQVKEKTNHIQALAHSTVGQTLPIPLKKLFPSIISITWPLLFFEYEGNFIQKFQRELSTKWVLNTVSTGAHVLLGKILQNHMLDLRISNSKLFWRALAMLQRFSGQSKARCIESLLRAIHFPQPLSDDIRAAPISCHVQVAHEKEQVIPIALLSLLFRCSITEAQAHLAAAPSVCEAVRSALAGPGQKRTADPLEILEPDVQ

Consider `CCN1CCCC1CNC(=O)c1cc(S(=O)(=O)CC)c(N)cc1OC` (centres undefined), for which the Potency entry in experiment [1], in experiment [2], in experiment [9], in experiment [10], in experiment [11] and in [12] was “inactive” throughout. In addition, in [3], the max response is -5.68% (inactive) and 24.9% (inactive). This molecule showed a parasite growth, % of DMSO control in [4] of 93.7%. Also, the parasite growth remaining, % of DMSO control (lower = more inhibition) in [5] was 99.9%. In addition, the parasite growth, % of control (lower = inhibition) in experiment [6] is 50.9%. This molecule came in with a growth, % of control in [7] of 101%. In experiment [8], this molecule registered a viability (% of control) of 55.1%. The Potency in experiment [13] was 20.9 µM (active).

On to `CCOC(=O)c1ncn2c1CN(C)C(=O)c1cc(F)ccc1-2`, for which the Potency entry in [1], in experiment [2], in [9], in [10], in [11] and in [12] was “inactive” throughout. Besides, the max response in experiment [3] is 2.86% (inactive) and 37.5% (inactive). In [8], this molecule displayed a viability (% of control) of 17.4%. Further, the Potency in experiment [14] was 13.2 µM (active).

For the molecule `CN1CCC(=C2c3ccccc3C=Cc3ccccc32)CC1`, the Potency result in experiment [1], in experiment [2], in [9] and in [10] was “inactive” in each case. This molecule also yielded a parasite growth, % of DMSO control in experiment [4] of 15%. In addition, in experiment [5], the parasite growth remaining, % of DMSO control (lower = more inhibition) was determined as 36%. The parasite growth, % of control (lower = inhibition) in experiment [6] amounted to 35.3%. The molecule also returned a growth, % of control in experiment [7] of 12.5%. The viability (% of control) in [8] amounted to 35%. For the same molecule, the Potency is 9.35 µM (active) in [11] and 16.6 µM (active) in experiment [12].

Regarding `CC[C@@]1(O)C(=O)OCc2c1cc1n(c2=O)Cc2cc3c(CN(C)C)c(O)ccc3nc2-1`, in [3], the max response is 27.1% (inactive) and 13.5% (inactive). The molecule further had a remaining parasite growth % (stronger effect = lower value) in [15] of 11.5%. Further, the activity, percent of control in [16] stood at 12.8%. In addition, in experiment [4], the parasite growth, % of DMSO control came to 13.9%. Further, the parasite growth remaining, % of DMSO control (lower = more inhibition) in [5] was found to be 16.9%. The parasite growth, % of control (lower = inhibition) in experiment [6] stood at 33.7%. Besides, the growth, % of control in experiment [7] is 21.3%. In experiment [8], this molecule came in with a viability (% of control) of 3.81%. Also, the Potency result in experiment [9] and in experiment [10] was “inactive” throughout. In addition, the values for the Potency in experiment [11], in experiment [12] and in experiment [13] were 0.0332 µM (active), 0.0372 µM (active) and 0.0332 µM (active), respectively.

For `CC12CC3CC(C)(C1)CC(N)(C3)C2`, the Potency result in [1], in [2], in experiment [9], in [11], in [12] and in experiment [13] was “inactive” throughout. In addition, in experiment [14], the Potency result was “inactive”. In addition, the max response in experiment [3] is 12.5% (inactive). The same molecule registered a parasite growth, % of DMSO control in [4] of 176%. In experiment [5], this molecule yielded a parasite growth remaining, % of DMSO control (lower = more inhibition) of 23.6%. For the same molecule, the parasite growth, % of control (lower = inhibition) in experiment [6] stood at 122%. In experiment [7], this molecule displayed a growth, % of control of 512%. This molecule also yielded a viability (% of control) in experiment [8] of 17.7%.

For `CCCCc1oc2ccccc2c1C(=O)c1cc(I)c(OCCN(CC)CC)c(I)c1`, the Potency result in [2], in experiment [9] and in [10] was “inactive” each time. In addition, in experiment [4], the parasite growth, % of DMSO control is 6.22%. The parasite growth remaining, % of DMSO control (lower = more inhibition) in experiment [5] came to 6.54%. Besides, the parasite growth, % of control (lower = inhibition) in experiment [6] worked out at 19.3%. In experiment [7], this molecule had a growth, % of control of 8.19%. In addition, the viability (% of control) in experiment [8] came out at 8.13%. The Potency was 8.33 µM (active) in experiment [11], 8.33 µM (active) in [12], 9.35 µM (active) in [13] and 8.33 µM (active) in [14].

For `CC#C[C@]1(O)CC[C@H]2[C@@H]3CCC4=CC(=O)CCC4=C3[C@@H](c3ccc(N(C)C)cc3)C[C@@]21C`, the Potency result in experiment [1], in experiment [2], in [17] and in [9] was “inactive” each time. In [4], this molecule showed a parasite growth, % of DMSO control of 7.43%. The parasite growth remaining, % of DMSO control (lower = more inhibition) in [5] was 45.8%. The parasite growth, % of control (lower = inhibition) in [6] amounted to 11.9%. Besides, the growth, % of control in experiment [7] was determined as 6.33%. The molecule further yielded a viability (% of control) in [8] of 5.97%. The Potency in experiment [11] was 0.187 µM (active); in [12], 0.264 µM (active); in experiment [13], 0.418 µM (active); in experiment [14], 0.264 µM (active).
